Measurements taken from PubChem BioAssay (Tox21).
Where “and” joins values, the source holds several entries; their conditions need not be identical. Equal values may be shown once. Records with an inconclusive call do not appear. More than one record can exist for a structure, and the calls need not agree. Calls of active or inactive are those of the source. Unless noted, the call rests on the fitted dose curve; in most records, active means well fitted curve in the direction sought with a large enough effect in the repeat runs; inconclusive means weak or mixed curves; inactive means no such curve, though single readings can be large; an effect the other way counts as inactive or inconclusive.

Tests used:
[1] = qHTS assay to identify small molecule antagonists of the estrogen receptor alpha (ER-alpha) signaling pathway using the BG1 cell line in the presence of 0.1 nM 17-beta-estradiol - cell viability counter screen (AID 1259241); further: nearly all actives have a fitted effect of over 40% in size; further: potency means the concentration at half of the fitted maximal effect
In short: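 Following 5 days in phenol red-free medium with charcoal-stripped serum, VM7Luc4E2 cells received test compounds alongside 0.1 nM 17beta-estradiol (final) at 37C for 22 hr. Live cells were then quantified via protease-substrate fluorescence.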

[2] = qHTS assay to identify small molecule antagonists of the androgen receptor (AR) signaling pathway using the MDA cell line in the presence of 0.5 nM R1881 - cell viability counter screen (AID 1259242); further: nearly all actives have a fitted effect of over 45% in size; further: potency means the concentration at half of the fitted maximal effect
In short: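 Live-cell protease fluorescence, CellTiter-Fluor, 30 min at 37C. Cells: MDA-kb2, 3,000/well, preincubated 5 hr. Compounds plus 0.5 nM R1881 final, 16 hr, 37C, 0% CO2.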

[3] = qHTS assay to identify small molecule HDAC inhibitors (AID 1259364); further: potency means the concentration at half of the fitted maximal effect;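 further: wild-type HCT-116 cells with endogenous class I/II HDAC activity; nearly all actives have a fitted effect of over 45% in size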
In short: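 HCT-116 (wild type), 1,500 cells/well, overnight; compound 2 hr 37C 5% CO2; HDAC-Glo I/II reagent 30 min RT; luminescence readout.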

[4] = qHTS assay to identify small molecule HDAC inhibitors - cell viability counter screen (AID 1259365); further: nearly all actives have a fitted effect of over 50% in size; further: potency means the concentration at half of the fitted maximal effect
In short: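 HCT-116 wild-type, overnight attachment; 2hr drug exposure, 37C; CellTiter-Glo luminescent ATP readout after 30min RT.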

[5] = qHTS assay to identify small molecule agonists of the sonic hedgehog signaling (Shh) pathway - cell viability counter screen (AID 1259366); further: nearly all actives have a fitted effect of over 50% in size; further: potency means the concentration at half of the fitted maximal effect
In short: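 Compounds in DMSO were pin-transferred onto 3T3 Gli1-Luc cells that had settled 4hr; plates then stood 24hr at 37C and 5% CO2. One hour before the end, CellTiter-Fluor was added and fluorescence recorded.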

[6] = qHTS assay to identify small molecule antagonists of the sonic hedgehog signaling (Shh) pathway - cell viability counter screen (AID 1259367); further: nearly all actives have a fitted effect of over 55% in size; further: potency means the concentration at half of the fitted maximal effect
In short: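 Cytotoxicity was assessed in parallel with Shh reporter activity by measuring live-cell protease fluorescence (CellTiter-Fluor) in NIH/3T3 cells stably carrying Gli1-Luc, treated with compound under conditioned medium stimulation for 23 hr plus 1 hr reagent incubation.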

[7] = qHTS assay to identify small molecule agonists of the sonic hedgehog signaling (Shh) pathway (AID 1259368; calls by dose curve; further: nearly all actives have a fitted effect of over 15% in size; further: potency means the concentration at half of the fitted maximal effect)
In short: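 Read-out: firefly luciferase luminescence from a Gli1 response element reporter stably integrated in NIH/3T3-derived 3T3Gli1-Luc cells, measured 30 min at room temperature after reagent addition. Compound exposure lasted 24 hr at 37 C, 5% CO2.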

[8] = biological target: Estrogen receptor (Homo sapiens) (UniProt P03372); test: qHTS assay to identify small molecule antagonists of the estrogen receptor alpha (ER-alpha) signaling pathway using the BG1 cell line in the presence of 0.1 nM 17-beta-estradiol (AID 1259244); further: nearly all actives have a fitted effect of over 50% in size; further: potency means the concentration at half of the fitted maximal effect
Estrogen receptor (Homo sapiens), sequence (P03372 whole entry, looked up): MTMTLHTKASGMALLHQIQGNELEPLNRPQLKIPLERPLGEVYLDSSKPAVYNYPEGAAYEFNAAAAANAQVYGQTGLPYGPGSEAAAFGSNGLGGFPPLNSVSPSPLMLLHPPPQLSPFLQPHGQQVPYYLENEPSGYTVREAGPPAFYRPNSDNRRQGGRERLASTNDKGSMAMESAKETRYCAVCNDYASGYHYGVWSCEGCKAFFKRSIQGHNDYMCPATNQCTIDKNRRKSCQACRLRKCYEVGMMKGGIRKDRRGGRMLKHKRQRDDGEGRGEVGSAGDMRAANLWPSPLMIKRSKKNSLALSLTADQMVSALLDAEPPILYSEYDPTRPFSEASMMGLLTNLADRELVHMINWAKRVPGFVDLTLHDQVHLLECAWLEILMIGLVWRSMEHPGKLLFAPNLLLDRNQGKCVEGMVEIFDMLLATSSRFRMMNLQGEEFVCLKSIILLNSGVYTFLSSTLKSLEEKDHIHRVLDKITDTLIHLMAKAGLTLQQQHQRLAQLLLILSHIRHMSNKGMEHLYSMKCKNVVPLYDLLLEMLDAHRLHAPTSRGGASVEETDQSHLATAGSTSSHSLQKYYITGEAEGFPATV
In short: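 Luminescence after ONE-Glo (30 min, room temperature) measured ERE-luciferase activity in VM7Luc4E2 cells treated 22 h with compound and 0.1 nM final 17beta-estradiol as stimulator.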

[9] = qHTS assay to identify small molecule phospholipidosis (PLD) inducers (AID 1259344; active means well fitted curve in the direction sought with a large enough effect; an effect the other way counts as inactive or inconclusive)
In short: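 Cells (HepG2, 900 per well) attach for 4 h, receive LipidTOX Red and compound together, incubate 24 h at 37 C, are fixed 30 min with paraformaldehyde/Hoechst, then imaged at one site per well.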

[10] = biological target: Androgen receptor (Homo sapiens) (UniProt P10275); test: qHTS assay to identify small molecule antagonists of the androgen receptor (AR) signaling pathway using the MDA cell line in the presence of 0.5 nM R1881 (AID 1259243); further: nearly all actives have a fitted effect of over 50% in size; further: potency means the concentration at half of the fitted maximal effect
Androgen receptor (Homo sapiens), sequence (P10275 whole entry, looked up): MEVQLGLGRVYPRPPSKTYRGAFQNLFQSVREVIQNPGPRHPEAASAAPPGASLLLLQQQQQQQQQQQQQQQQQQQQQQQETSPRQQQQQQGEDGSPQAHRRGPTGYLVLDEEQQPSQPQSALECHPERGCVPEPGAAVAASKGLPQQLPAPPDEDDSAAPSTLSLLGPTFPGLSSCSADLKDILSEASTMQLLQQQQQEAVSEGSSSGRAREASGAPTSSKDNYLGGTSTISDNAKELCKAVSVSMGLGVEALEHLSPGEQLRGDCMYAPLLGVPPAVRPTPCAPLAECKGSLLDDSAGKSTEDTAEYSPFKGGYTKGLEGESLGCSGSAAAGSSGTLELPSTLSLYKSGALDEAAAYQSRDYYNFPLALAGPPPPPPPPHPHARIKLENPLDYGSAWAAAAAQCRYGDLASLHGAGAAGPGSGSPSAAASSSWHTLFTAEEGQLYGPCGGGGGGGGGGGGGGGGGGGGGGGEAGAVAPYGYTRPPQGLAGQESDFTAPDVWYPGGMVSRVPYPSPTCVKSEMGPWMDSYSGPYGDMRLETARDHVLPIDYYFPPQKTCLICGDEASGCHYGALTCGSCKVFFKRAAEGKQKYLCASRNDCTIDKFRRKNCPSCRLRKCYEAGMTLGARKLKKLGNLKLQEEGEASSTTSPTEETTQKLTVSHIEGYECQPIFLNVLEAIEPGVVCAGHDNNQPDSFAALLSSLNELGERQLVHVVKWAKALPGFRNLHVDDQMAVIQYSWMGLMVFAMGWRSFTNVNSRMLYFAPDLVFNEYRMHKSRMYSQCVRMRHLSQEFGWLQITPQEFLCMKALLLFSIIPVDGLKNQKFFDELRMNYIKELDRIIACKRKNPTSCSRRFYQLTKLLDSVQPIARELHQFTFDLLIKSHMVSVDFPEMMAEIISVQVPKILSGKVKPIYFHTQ
In short: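 MDA-kb2, MMTV-luc (AR/GR elements); 3,000 cells/well; cpd + 0.5 nM R1881 final; 16 hr 37C, 0% CO2; ONE-Glo 30 min RT; luminescence.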

Measured: Potency

Nc1ncn[nH]1
not listed: [8] | [9] | [10]
inactive: all other assays above

CC(C)(O)C(=O)Nc1ccc([N+](=O)[O-])c(C(F)(F)F)c1
active: [8] 31.3 µM and 35.5 µM
not listed: [6] | [9] | [10]
inactive: all other assays above

NN=C(N)N
not listed: [8] | [10]
inactive: all other assays above

[CH3][Sn]([Cl])([Cl])[Cl]
not listed: [8] | [9] | [10]
inactive: all other assays above

CC(C)(c1ccccc1)c1ccc(O)cc1
inactive: [1] | [2] | [3] | [4] | [7]
active: [8] 61.1 µM | [5] 60.6 µM

CC(C)(O)C#N
not listed: [8] | [9] | [10]
inactive: all other assays above

C=CC(=O)OCC(CC)(COC(=O)C=C)COC(=O)C=C
inactive: [3] | [7]
22.3 µM (active) and inactive: [8]
active: [1] 70.4 µM | [10] 4.99 µM and 13.7 µM | [5] 11.2 µM and 9.69 µM | [6] 8.87 µM and 9.69 µM

COP(=O)(NC(C)=O)SC (stereo not given)
68.7 µM (active) and inactive: [6]
not listed: [8] | [9] | [10]
inactive: all other assays above

CCOP(=O)(OCC)OCC
not listed: [8] | [9] | [10]
inactive: all other assays above

COc1ccc(CO)cc1
not listed: [8] | [9] | [10]
inactive: all other assays above

ClCC(Cl)CCl
not listed: [8] | [9] | [10]
inactive: all other assays above

ClC(Cl)(Cl)Br
not listed: [8] | [9] | [10]
inactive: all other assays above

N#CC(c1ccccc1)c1ccccc1
inactive: [1] | [2] | [3] | [4] | [5] | [7]

O=[N+]([O-])/N=C1\NCCN1Cc1ccc(Cl)nc1
not listed: [2]
inactive: all other assays above

c1ccc(C2CO2)cc1 (stereo not given)
inactive: [1] | [2] | [3] | [4] | [5] | [7]

CCNc1nc(Cl)nc(NC(C)(C)C#N)n1
not listed: [8] | [9] | [10]
inactive: all other assays above

Nc1ccc2ccccc2c1
not listed: [6] | [9] | [10]
inactive: all other assays above

CNC(=O)Oc1cccc2c1OC(C)(C)C2
not listed: [2] | [9]
inactive: all other assays above

O=NN(c1ccccc1)c1ccccc1
not listed: [6] | [9] | [10]
inactive: all other assays above

O=S(=O)(O)C(F)(F)C(F)(F)C(F)(F)C(F)(F)C(F)(F)C(F)(F)C(F)(F)C(F)(F)F
not listed: [8] | [9] | [10]
inactive: all other assays above

COP(=S)(OC)Oc1ccc(S(=O)(=O)N(C)C)cc1
not listed: [2]
inactive: all other assays above

CCOC(=O)c1ccccc1N
not listed: [6] | [9] | [10]
inactive: all other assays above

CC1CC(=O)O1 (stereo not given)
inactive: [1] | [2] | [3] | [4] | [5] | [7]

S=c1[nH]c2ccccc2[nH]1
not listed: [2] | [8] | [9]
inactive: all other assays above

Clc1cccc(Cl)c1
inactive: [1] | [3] | [4] | [5] | [6] | [7]

N#Cc1cccnc1
not listed: [2] | [9] | [10]
inactive: all other assays above

Clc1ccccc1-c1nnc(-c2ccccc2Cl)nn1
active: [3] 9.6 µM and 4.31 µM
inactive: [1] | [8] | [4] | [5]

Clc1ccc(C(Cl)(Cl)Cl)cc1
not listed: [2] | [9] | [10]
inactive: all other assays above

O=C1C(Cl)=C(Cl)C(=O)c2ccccc21
inactive: [7]
active: [1] 24.4 µM | [8] 12.2 µM and 19.3 µM | [4] 61.3 µM and 38.6 µM | [5] 4.34 µM

OCCOCCO
inactive: [1] | [8] | [3] | [4] | [7]
56.1 µM (active) and inactive: [5]

CCC/C=N/O
inactive: [1] | [8] | [3] | [4] | [5] | [7]

Cn1c(-c2ccccc2)cc(-c2ccccc2)[n+]1C
active: [8] 5.44 µM and 24.3 µM
not listed: [2] | [9] | [10]
inactive: all other assays above

O=C(O)CF
not listed: [2] | [9] | [10]
inactive: all other assays above

O=[N+]([O-])c1ccc(Nc2ccccc2)cc1
inactive: [2] | [3] | [4] | [7]

CC(C)=CC1C(C(=O)OCc2cccc(Oc3ccccc3)c2)C1(C)C (stereo not given)
not listed: [2] | [10]
inactive: all other assays above

O=C1Nc2ccc(Cl)cc2C(c2ccccc2)=NC1O (stereo not given)
inactive: [1] | [9] | [3] | [4] | [5] | [7]

C[C@]12CC[C@H]3[C@@H](CCC4=CC(=O)CC[C@@H]43)[C@@H]1CC[C@@H]2O
not listed: [2] | [10]
inactive: all other assays above

CNC(=S)S
inactive: [1] | [8] | [3] | [4] | [5] | [7]

CCC(=O)Nc1ccc(Cl)c(Cl)c1
active: [10] 7 µM and 13.7 µM
inactive: [1] | [3] | [4] | [5] | [7]

CCOS(=O)(=O)OCC
inactive: [1] | [8] | [3] | [4] | [5] | [7]

CCCCCCCCCC(CC)c1ccc(S(=O)(=O)O)cc1 (stereo not given)
inactive: [1] | [9] | [3] | [4] | [5] | [7]

O=P(OCCCl)(OCCCl)OCCCl
inactive: [1] | [3] | [4] | [5] | [7]

COC(=O)Nc1nc2ccccc2[nH]1
active: [3] 24.3 µM and 27.3 µM
inactive: [1] | [10] | [4] | [5] | [7]

N#CCCCCC#N
inactive: [1] | [3] | [4] | [5] | [7]

Nc1ccc([N+](=O)[O-])cc1N
active: [1] 61.1 µM | [5] 30.6 µM and 24.3 µM | [6] 12.2 µM and 19.3 µM
inactive: [3] | [4] | [7]

Cc1cc(Cl)ccc1N=CN(C)C
inactive: [1] | [3] | [4] | [5] | [6] | [7]

CCCCCCCCCCCCCl
not listed: [2] | [9] | [10]
inactive: all other assays above

CCCCOCCOC(C)=O
not listed: [2] | [9] | [10]
inactive: all other assays above

CN(C)c1nc(=O)n(C2CCCCC2)c(=O)n1C
inactive: [1] | [8] | [3] | [4] | [5] | [7]

CCOP(=O)(O)OCC (tested in a mixture with another compound)
inactive: [1] | [3] | [4] | [7]
inactive and 48.2 µM (active): [5]

NC(=O)CN1CCCC1=O
inactive: [1] | [9] | [3] | [4] | [5] | [7]

CC(C)(c1ccccc1)c1ccc(O)c(C(C)(C)c2ccccc2)c1
active: [1] 61.1 µM | [8] 60.6 µM | [5] 60.6 µM and 54.5 µM
inactive: [3] | [4] | [7]

CCCCC(C#N)(Cn1cncn1)c1ccc(Cl)cc1 (stereo not given)
not listed: [2] | [9] | [10]
inactive: all other assays above

CNC(=O)CSP(=S)(OC)OC
28.1 µM (active) and inactive: [6]
not listed: [2] | [9] | [10]
inactive: all other assays above

CCOP(=S)(OCC)SCSC(C)(C)C
not listed: [2] | [9] | [10]
inactive: all other assays above

CCCCSP(=O)(SCCCC)SCCCC
inactive: [1] | [3] | [4] | [5] | [7]

CC(O)CN(CC(C)O)CC(C)O (stereo not given)
inactive: [1] | [3] | [4] | [5] | [7]

OC(c1ccc(Cl)cc1)(c1cncnc1)c1ccccc1Cl (stereo not given)
inactive: [1] | [3] | [4] | [5] | [6] | [7]

CCC[CH2][Sn]([Cl])([Cl])[CH2]CCC
active: [1] 1.74 µM and 2.43 µM | [5] 276 nM and 433 nM | [6] 552 nM and 770 nM
1.23 µM (active) and inactive: [8]
inactive: [3] | [7]

CCCCCCCC[N+](C)(CCCCCCCC)CCCCCCCC
active: [1] 24.3 µM and 27.3 µM and 48.6 µM | [8] 1.22 µM and 15.4 µM | [5] 48.5 µM and 9.7 µM and 19.3 µM | [6] 61 µM and 10.9 µM and 24.3 µM
inactive: [3] | [7]
inactive and 61.1 µM (active): [4]

N#Cc1c(Cl)c(Cl)c(Cl)c(C#N)c1Cl
active: [2] 16.9 µM and 13.7 µM | [8] 6.73 µM and 15.4 µM | [5] 2.13 µM and 3.86 µM | [7] 673 nM and 969 nM
inactive: [3] | [4]

CC1(C)C(C(=O)OC(C#N)c2cccc(Oc3ccccc3)c2)C1(C)C (stereo not given)
54.9 µM (active) and inactive: [8]
not listed: [2] | [9] | [10]
inactive: all other assays above
